For 26 molecules, activation results are on record in PubChem BioAssay AID1508611 (The Scripps Research Institute Molecular Screening Center, 2020).

In all, about 6,700 compounds went through this assay and about 20 (0.3%) were called active. Only a selection was taken, and actives are over-represented in it overall. Values without a mark were called inactive.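 Rule for the calls: active = mean percent activation in the counterscreen above 29.09%; inactive = the rest.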

In this experiment the target is Glucose-dependent insulinotropic receptor (Homo sapiens) (UniProt Q8TDV5). Nature of the experiment: GPR119 activators in beta-arrestin cells, counter-screen for GPR151 activator project, cell-based, PathHunter beta-arrestin, luminescence, triplicate (AID 1508611).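 Note: counterscreen on off-target GPR119 to flag nonselective hits from the GPR151 activator screen.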 The following applies: 90 min, at 11.2 µM, stronger effect = higher value, 0 = compound-well median, 100 = enzyme-acceptor control. A general note: A counterscreen serves to expose hits that act by an unwanted route or on another target.
Chain of Glucose-dependent insulinotropic receptor (Homo sapiens) (Q8TDV5 whole entry, looked up): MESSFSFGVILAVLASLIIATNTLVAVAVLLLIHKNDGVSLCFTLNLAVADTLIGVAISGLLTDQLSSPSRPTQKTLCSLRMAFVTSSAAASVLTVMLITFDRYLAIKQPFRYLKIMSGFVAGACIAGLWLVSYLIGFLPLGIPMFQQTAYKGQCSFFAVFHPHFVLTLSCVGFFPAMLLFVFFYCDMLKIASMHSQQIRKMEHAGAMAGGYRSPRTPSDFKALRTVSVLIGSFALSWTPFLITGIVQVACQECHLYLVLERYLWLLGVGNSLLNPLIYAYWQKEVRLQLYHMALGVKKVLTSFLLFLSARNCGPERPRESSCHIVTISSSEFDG
Consider `CC(C)C(=O)NC(C)c1nnc2n1CCN(Cc1ccc3cccnc3c1)CC2` (stereo unspecified), for which the activation was 6.65%. For the molecule `Cc1cc(CN(C)Cc2ccc(OCC(O)CN(C)Cc3ccccc3)cc2)n[nH]1` (stereo unspecified), the activation was -0.59%. Then `Cc1cccc(NC(=O)CSc2nc3[nH]ncc3c(=O)[nH]2)c1`, with 0.57%; and `c1ccc(-c2nc(-c3cccs3)[nH]c2-c2cccs2)cc1`, with -1.67%; and `CCN1/C(=C/c2ccc3cc(C)ccc3[n+]2CC)Sc2ccc(-c3ccccc3)cc21`, with 0.91%. Then `COc1cc(/C=N/N=C2/NC(=O)CS2)ccc1OC(=O)c1ccccc1C`, with -7.49%. Then `CC(=O)c1cccc(-c2nc(Nc3ccc(Oc4ccccc4)cc3)c3ncn(-c4ccsc4)c3n2)c1`, with 1.29%. As to `CCC(=O)Nc1cc(C(=O)O)ccc1C`, the activation was 0.03%. As for `CC1=C(C(=O)Nc2cccc(F)c2)C(c2ccccn2)C2=C(CCCC2=O)N1` (stereo unspecified), the figure is 0.3%; as for `O=C(NCc1ccsc1)c1ccc(-n2cccc2)cc1`, -3.28%; as for `COc1cccc(-c2nnc(NC(=O)CSc3ccccc3)o2)c1`, 6.53%.

On to `CC(=O)c1c(C)[nH]c(C(=O)N2CCN(c3ccc(Cl)cc3)CC2)c1C`, for which the activation is 2.38%. As for `CC(/C=N\NC(=O)CSc1nc(C)cc(C)n1)=C\c1ccccc1`, the figure is -12.7%; as for `N#Cc1ccc(N2CCN(CCCNC(=O)Nc3ccccc3)CC2)cc1`, -8.24%.

On to `CC1(C(=O)Nc2cccc(C(F)(F)F)c2)CC2c3ccccc3C1c1ccccc12` (stereo unspecified), for which the activation was 0.35%. As for `CCOc1cc2c(cc1OCC)C(c1ccc3ccccc3c1)NCC2` (stereo unspecified), the figure is -1.89%.

Consider `O=C(CN1C(=O)c2ccccc2C1=O)NC(c1ccccc1)c1ccc(Br)cc1` (stereo unspecified), for which the activation is -12.4%. Then `Oc1ccc(Cn2cc[nH]c2=S)cc1`, with -8.52%; and `O=c1[nH]c(=S)[nH]c(O)c1C=Nc1ccc(F)c(Cl)c1`, with 5.32%; and `Cc1ccccc1C(=O)NCc1nc(-c2ccc(Cl)cc2)no1`, with 10.3%. For `CC12CCC(C(=O)Nc3ncc(Cl)cc3Cl)(CC1=O)C2(C)C` (stereo unspecified), the activation is -5.44%. Then `O=C(O)/C=C/c1ccccc1Cl`, with -5.81%; and `COc1nc(Nc2ccccc2)nc(-c2c(C)noc2C)n1`, with -7.06%; and `CC(=O)Nc1ccc(NC(=O)c2ccc3nc(Br)sc3c2)cc1`, with -3.64%. Consider `COc1ccc(OC)c(S(=O)(=O)Oc2ccc(Cl)c3cccnc23)c1`, for which the activation is 14.7%. `O=C(NCCOc1ccccc1)c1cnc(N2CCN(c3ccccn3)CC2)s1`: the activation is 1.31%.
